# Columns and labels:
# [1] = target: T1, Tyrosine-protein kinase receptor TYRO3 (Homo sapiens) (UniProt Q06418); conditions: at 1 µM
# T1 sequence (whole entry): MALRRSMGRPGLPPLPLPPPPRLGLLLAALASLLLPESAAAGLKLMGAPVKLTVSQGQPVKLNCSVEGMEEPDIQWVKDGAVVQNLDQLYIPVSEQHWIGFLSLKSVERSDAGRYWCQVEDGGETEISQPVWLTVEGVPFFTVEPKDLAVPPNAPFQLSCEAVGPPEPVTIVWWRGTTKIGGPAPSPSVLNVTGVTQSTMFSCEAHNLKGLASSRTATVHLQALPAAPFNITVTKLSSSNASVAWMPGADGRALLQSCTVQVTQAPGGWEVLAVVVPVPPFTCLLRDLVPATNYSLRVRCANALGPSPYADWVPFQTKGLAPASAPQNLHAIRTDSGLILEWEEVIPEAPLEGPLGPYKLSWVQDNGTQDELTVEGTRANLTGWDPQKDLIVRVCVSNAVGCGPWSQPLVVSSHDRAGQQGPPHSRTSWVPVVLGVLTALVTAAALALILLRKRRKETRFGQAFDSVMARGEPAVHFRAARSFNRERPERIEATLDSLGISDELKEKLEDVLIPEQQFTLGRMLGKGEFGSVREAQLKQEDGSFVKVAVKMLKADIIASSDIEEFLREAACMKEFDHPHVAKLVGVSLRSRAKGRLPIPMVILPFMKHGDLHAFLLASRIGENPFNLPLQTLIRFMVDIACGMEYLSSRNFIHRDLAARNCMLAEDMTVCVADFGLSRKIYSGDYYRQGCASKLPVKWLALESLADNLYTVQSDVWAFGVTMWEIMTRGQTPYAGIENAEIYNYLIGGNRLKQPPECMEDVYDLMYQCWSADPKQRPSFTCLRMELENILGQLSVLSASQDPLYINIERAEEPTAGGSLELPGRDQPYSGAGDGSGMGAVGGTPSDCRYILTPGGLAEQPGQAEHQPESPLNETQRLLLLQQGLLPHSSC
# [2] = target: T1, Tyrosine-protein kinase receptor TYRO3 (Homo sapiens); conditions: at 10 µM
# [3] = target: Ribosomal protein S6 kinase alpha-1 (Homo sapiens) (UniProt Q15418); conditions: at 10 µM
# Chain of Ribosomal protein S6 kinase alpha-1 (Homo sapiens) (Q15418 whole entry): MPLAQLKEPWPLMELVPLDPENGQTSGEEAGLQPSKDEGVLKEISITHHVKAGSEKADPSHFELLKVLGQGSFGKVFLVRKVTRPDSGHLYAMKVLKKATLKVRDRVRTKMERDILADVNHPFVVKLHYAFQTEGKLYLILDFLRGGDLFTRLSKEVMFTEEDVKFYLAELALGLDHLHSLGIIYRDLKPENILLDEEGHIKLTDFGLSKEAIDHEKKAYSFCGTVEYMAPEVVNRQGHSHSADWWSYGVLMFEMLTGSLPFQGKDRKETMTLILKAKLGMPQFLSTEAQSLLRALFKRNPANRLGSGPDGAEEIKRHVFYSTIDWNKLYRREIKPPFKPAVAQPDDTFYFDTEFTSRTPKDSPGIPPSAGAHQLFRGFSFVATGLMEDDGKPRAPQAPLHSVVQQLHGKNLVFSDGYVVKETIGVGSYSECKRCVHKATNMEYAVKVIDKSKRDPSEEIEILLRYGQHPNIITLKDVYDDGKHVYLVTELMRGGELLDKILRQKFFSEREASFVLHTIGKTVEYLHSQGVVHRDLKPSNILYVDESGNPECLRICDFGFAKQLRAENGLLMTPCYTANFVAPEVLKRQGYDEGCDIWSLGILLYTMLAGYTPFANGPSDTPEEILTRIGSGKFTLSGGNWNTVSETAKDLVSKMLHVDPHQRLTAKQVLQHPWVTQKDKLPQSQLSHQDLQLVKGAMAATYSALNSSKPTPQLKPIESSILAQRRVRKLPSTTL
# [4] = target: Ribosomal protein S6 kinase alpha-3 (Homo sapiens) (UniProt P51812); conditions: at 1 µM
# Chain of Ribosomal protein S6 kinase alpha-3 (Homo sapiens) (P51812 whole entry): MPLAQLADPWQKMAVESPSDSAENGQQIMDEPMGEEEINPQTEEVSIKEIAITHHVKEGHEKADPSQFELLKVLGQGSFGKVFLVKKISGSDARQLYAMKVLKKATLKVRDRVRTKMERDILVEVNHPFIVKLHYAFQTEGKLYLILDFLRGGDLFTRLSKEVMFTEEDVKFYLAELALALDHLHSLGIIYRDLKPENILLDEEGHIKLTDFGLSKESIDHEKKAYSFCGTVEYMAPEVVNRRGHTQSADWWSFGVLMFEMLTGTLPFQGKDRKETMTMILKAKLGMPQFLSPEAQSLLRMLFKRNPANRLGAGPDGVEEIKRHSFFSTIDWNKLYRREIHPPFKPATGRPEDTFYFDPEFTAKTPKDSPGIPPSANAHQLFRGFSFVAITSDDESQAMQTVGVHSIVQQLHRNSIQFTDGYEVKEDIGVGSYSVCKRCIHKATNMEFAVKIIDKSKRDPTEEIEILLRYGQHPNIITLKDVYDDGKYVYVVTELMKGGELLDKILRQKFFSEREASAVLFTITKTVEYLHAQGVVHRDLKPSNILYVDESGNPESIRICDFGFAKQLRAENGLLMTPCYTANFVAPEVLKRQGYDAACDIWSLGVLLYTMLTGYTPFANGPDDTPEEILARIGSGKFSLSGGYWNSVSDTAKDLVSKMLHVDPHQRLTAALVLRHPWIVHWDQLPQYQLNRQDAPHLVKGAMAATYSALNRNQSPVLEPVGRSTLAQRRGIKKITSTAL
# [5] = target: Ribosomal protein S6 kinase alpha-3 (Homo sapiens) (UniProt P51812); conditions: at 10 µM
# [6] = target: Ribosomal protein S6 kinase alpha-2 (Homo sapiens) (UniProt Q15349); conditions: at 10 µM
# Chain of Ribosomal protein S6 kinase alpha-2 (Homo sapiens) (Q15349 whole entry): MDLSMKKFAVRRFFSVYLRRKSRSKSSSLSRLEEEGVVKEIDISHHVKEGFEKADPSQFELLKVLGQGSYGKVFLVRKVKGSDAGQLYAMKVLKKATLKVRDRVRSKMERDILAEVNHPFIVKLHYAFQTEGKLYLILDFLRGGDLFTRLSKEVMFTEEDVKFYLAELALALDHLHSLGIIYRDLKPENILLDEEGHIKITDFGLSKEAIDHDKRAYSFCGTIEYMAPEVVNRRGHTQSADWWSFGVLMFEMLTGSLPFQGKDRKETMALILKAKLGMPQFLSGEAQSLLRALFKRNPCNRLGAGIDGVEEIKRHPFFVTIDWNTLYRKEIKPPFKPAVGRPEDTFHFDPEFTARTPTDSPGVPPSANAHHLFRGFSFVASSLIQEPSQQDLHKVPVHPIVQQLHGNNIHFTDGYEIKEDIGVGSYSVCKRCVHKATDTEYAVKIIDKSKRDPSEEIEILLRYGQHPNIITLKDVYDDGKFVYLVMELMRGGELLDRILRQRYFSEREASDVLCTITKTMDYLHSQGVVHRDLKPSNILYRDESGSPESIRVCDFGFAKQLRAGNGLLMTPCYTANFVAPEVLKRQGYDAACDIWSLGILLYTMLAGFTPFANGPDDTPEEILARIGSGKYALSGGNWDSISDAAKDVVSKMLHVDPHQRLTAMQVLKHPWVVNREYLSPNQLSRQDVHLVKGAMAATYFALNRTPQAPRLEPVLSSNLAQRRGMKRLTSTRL
# [7] = target: Ribosomal protein S6 kinase alpha-6 (Homo sapiens) (UniProt Q9UK32); conditions: at 1 µM
# Chain of Ribosomal protein S6 kinase alpha-6 (Homo sapiens) (Q9UK32 whole entry): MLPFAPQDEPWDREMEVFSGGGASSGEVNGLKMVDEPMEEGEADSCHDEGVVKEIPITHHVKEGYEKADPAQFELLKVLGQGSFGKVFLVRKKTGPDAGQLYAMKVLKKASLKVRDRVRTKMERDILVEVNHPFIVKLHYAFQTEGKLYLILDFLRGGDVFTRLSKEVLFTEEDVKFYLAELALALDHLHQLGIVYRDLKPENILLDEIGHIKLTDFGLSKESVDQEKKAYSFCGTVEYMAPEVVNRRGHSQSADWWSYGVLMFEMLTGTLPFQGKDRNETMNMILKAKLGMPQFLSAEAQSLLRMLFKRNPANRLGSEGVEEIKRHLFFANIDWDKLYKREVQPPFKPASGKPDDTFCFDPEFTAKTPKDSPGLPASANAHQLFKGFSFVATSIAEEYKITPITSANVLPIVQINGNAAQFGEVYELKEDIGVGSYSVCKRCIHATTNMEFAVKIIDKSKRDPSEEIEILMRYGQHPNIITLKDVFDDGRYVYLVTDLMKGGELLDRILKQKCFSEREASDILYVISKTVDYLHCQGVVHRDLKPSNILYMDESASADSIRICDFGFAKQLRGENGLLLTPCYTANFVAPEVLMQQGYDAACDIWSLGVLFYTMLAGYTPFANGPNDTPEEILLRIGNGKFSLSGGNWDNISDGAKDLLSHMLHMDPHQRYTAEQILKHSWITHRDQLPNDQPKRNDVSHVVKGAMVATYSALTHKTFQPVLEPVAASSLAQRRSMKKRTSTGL
# [8] = target: Ribosomal protein S6 kinase alpha-6 (Homo sapiens) (UniProt Q9UK32); conditions: at 10 µM
# [9] = target: T2, Serine/threonine-protein kinase Sgk1 (Homo sapiens) (UniProt O00141); conditions: at 10 µM
# T2 sequence (whole entry): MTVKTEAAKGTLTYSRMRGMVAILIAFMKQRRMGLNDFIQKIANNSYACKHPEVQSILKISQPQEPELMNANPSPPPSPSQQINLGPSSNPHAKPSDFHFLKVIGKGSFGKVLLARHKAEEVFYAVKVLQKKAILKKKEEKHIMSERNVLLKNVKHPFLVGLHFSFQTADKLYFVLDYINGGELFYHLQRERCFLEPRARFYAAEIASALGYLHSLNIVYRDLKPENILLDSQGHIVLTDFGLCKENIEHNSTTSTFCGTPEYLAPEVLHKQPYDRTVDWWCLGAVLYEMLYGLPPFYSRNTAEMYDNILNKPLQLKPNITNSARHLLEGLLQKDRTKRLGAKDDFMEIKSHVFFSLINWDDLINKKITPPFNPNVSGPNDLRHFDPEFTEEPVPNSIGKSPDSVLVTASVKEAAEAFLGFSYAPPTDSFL
# [10] = target: T3, Mitogen-activated protein kinase 12 (Homo sapiens) (UniProt P53778); conditions: at 1 µM
# T3 sequence (whole entry): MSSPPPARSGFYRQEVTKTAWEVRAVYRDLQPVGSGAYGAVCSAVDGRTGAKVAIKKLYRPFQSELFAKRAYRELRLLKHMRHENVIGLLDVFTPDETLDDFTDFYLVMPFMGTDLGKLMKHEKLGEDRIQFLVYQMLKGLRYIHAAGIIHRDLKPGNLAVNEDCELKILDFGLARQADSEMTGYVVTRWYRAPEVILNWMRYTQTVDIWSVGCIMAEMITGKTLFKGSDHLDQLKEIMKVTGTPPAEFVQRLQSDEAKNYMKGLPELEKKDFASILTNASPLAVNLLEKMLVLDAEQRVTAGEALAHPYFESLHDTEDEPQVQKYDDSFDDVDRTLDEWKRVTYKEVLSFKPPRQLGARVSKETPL
# [11] = target: Ribosomal protein S6 kinase alpha-1 (Homo sapiens) (UniProt Q15418); conditions: at 1 µM
# [12] = target: Ribosomal protein S6 kinase alpha-2 (Homo sapiens) (UniProt Q15349); conditions: at 1 µM
# [13] = target: Mitogen-activated protein kinase 14 (Homo sapiens) (UniProt Q16539); conditions: at 1 µM
# Chain of Mitogen-activated protein kinase 14 (Homo sapiens) (Q16539 whole entry): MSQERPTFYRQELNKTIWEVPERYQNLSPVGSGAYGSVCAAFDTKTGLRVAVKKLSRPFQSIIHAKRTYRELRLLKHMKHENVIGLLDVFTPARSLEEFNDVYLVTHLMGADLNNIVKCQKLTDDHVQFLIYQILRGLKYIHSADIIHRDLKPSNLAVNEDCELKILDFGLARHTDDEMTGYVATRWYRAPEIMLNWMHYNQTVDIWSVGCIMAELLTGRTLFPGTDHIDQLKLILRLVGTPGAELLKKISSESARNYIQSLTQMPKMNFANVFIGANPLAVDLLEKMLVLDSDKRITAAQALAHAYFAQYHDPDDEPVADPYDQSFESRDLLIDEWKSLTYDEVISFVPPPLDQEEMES
# [14] = target: Mitogen-activated protein kinase 14 (Homo sapiens) (UniProt Q16539); conditions: at 10 µM
# [15] = target: Mitogen-activated protein kinase 11 (Homo sapiens) (UniProt Q15759); conditions: at 1 µM
# Chain of Mitogen-activated protein kinase 11 (Homo sapiens) (Q15759 whole entry): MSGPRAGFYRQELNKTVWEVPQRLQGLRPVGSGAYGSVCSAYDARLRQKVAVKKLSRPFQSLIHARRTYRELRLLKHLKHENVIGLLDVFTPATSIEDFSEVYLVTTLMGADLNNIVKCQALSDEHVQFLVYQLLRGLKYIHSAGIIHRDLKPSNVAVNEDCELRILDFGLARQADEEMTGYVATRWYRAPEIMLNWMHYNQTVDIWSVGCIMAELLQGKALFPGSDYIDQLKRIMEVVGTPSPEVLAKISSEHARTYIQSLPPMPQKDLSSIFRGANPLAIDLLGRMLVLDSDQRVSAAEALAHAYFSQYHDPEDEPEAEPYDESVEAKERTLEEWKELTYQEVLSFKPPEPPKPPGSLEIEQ
# [16] = target: Mitogen-activated protein kinase 11 (Homo sapiens) (UniProt Q15759); conditions: at 10 µM
# [17] = target: T3, Mitogen-activated protein kinase 12 (Homo sapiens); conditions: at 10 µM
# [18] = target: T2, Serine/threonine-protein kinase Sgk1 (Homo sapiens); conditions: at 1 µM
smiles,measurement,setting,value
c1cc(-c2cnn3cc(-c4ccc(OCCN5CCCCC5)cc4)cnc23)ccn1,residual activity,[1],104%
same,residual activity,[2],67%
same,residual activity,[3],74%
same,residual activity,[4],46%
same,residual activity,[5],28%
same,residual activity,[6],50%
same,residual activity,[7],68%
same,residual activity,[8],63%
same,residual activity,[9],66%
COc1cc2c(cc1OC)-c1n[nH]c(Nc3cccc(F)c3)c1C2,residual activity,[10],100%
O=C1Nc2ccccc2/C1=C1/Nc2ccccc2/C1=N\OCCC(O)CO (stereo not given),residual activity,[10],95%
COc1cc(OC)c(/C=C2\C(=O)Nc3ccccc32)c(OC)c1,residual activity,[11],102%
same,residual activity,[3],101%
same,residual activity,[4],63%
same,residual activity,[5],57%
same,residual activity,[12],96%
same,residual activity,[6],97%
same,residual activity,[7],103%
same,residual activity,[8],95%
same,residual activity,[13],89%
same,residual activity,[14],85%
same,residual activity,[15],99%
same,residual activity,[16],92%
same,residual activity,[10],97%
same,residual activity,[17],96%
same,residual activity,[18],82%
same,residual activity,[9],86%
N/C(=N\[N+](=O)[O-])N/N=C\c1ccc(-c2cccc([N+](=O)[O-])c2)o1,residual activity,[4],43%
same,residual activity,[5],52%
same,residual activity,[7],93%
same,residual activity,[8],96%
same,residual activity,[13],81%
same,residual activity,[14],91%
CN(C)c1ccc(/C=C2\C(=O)Nc3ccccc32)cc1,residual activity,[10],113%
same,residual activity,[17],83%
O=C1NC(=O)c2cc(Nc3ccc(F)cc3)c(Nc3ccc(F)cc3)cc21,residual activity,[10],99%
same,residual activity,[17],82%
CC(=O)O/N=C1\C(=C2\C(=O)Nc3cc(Br)ccc32)Nc2ccccc21,residual activity,[10],94%
same,residual activity,[17],92%
Nc1ccc2ncnc(NCCc3ccc(Oc4ccccc4)cc3)c2c1,residual activity,[10],107%
same,residual activity,[17],108%
Cn1sc(=O)n(Cc2ccccc2)c1=O,residual activity,[10],90%
same,residual activity,[17],97%
COc1cc2ncnc(Nc3ccc(Oc4ccccc4)cc3)c2cc1OC,residual activity,[10],108%
same,residual activity,[17],101%
O=C1NC(=O)/C(=C/c2ccc3c(c2)OC(F)(F)O3)S1,residual activity,[10],110%
same,residual activity,[17],113%
C[C@@H](N)[C@H]1CC[C@H](C(=O)Nc2ccncc2)CC1,residual activity,[10],111%
same,residual activity,[17],111%
O=c1c2ccccc2[nH]c(=S)n1CCN1CCC(=C(c2ccc(F)cc2)c2ccc(F)cc2)CC1,residual activity,[10],115%
same,residual activity,[17],90%
CCN(CC)CCCCN1c2ccccc2Oc2ccc(Cl)cc21,residual activity,[10],131%
same,residual activity,[17],100%
O=C1Nc2cc(Br)ccc2/C1=C1/Nc2ccccc2/C1=N\O,residual activity,[10],95%
same,residual activity,[17],94%
CCCC(=O)Oc1ccc2[nH]c(C(=O)c3cc4ccccc4[nH]3)cc2c1,residual activity,[10],96%
same,residual activity,[17],98%
CN(C)CCCn1cc(C2=C(c3c[nH]c4ccccc34)C(=O)NC2=O)c2ccccc21,residual activity,[10],125%
same,residual activity,[17],131%
O=C1NC(=O)c2c1c1c3ccccc3[nH]c1c1[nH]c3cc(Br)ccc3c21,residual activity,[10],96%
same,residual activity,[17],88%
O=C1NC(=O)/C(=C\c2ccc3nccnc3c2)S1,residual activity,[10],100%
same,residual activity,[17],61%
CC(C)n1cnc2/c(=N/c3cccc(Cl)c3)nc(NCCO)[nH]c21,residual activity,[10],96%
same,residual activity,[17],99%
Ic1cccc(CSc2nnc(-c3ccncc3)o2)c1,residual activity,[10],88%
same,residual activity,[17],93%
CCOc1cc2ncnc(Nc3cccc(Br)c3)c2cc1OCC,residual activity,[10],103%
same,residual activity,[17],98%
Nc1n[nH]c2nnc(-c3c(-c4ccccc4)nn4ccccc34)cc12,residual activity,[10],91%
same,residual activity,[17],69%
COc1ccc(OC)c2c(=S)c3ccccc3[nH]c12,residual activity,[10],95%
same,residual activity,[17],91%
CC(=O)c1ccc(N2CCOCC2)cc1O,residual activity,[10],110%
same,residual activity,[17],102%
Nc1nc(Nc2ccc(S(N)(=O)=O)cc2)nn1C(=S)Nc1c(F)cccc1F,residual activity,[10],56%
same,residual activity,[17],69%
Oc1ccc(Nc2nc(-c3ccc(Cl)cc3)cs2)cc1,residual activity,[10],112%
same,residual activity,[17],100%
O=C(O)c1ccc2c3c1cccc3c(=O)n1c3ccccc3nc21,residual activity,[10],106%
same,residual activity,[17],102%
Cc1nc(-c2ccccc2)c(-c2ccncc2)o1,residual activity,[10],106%
same,residual activity,[17],103%
O=c1cc(-c2cccc3c2Sc2ccccc2S3)oc(N2CCOCC2)c1,residual activity,[10],104%
same,residual activity,[17],101%

# From ChEMBL document CHEMBL2218924, “A broad activity screen in support of a chemogenomic map for kinase signalling research and drug discovery” (Biochem J, 2013)
